# Measurements published in ChEMBL document CHEMBL3988442, “University of Dundee, Small-Polar-MMV Screening Library” (2021).
# Hit rate of the full screen: of about 48,000 compounds, about 13,000 (27%) showed an effect of 50% or more. The list shows a part of the results.
# System: Wolbachia pipientis
# Experiment: Anti-Wolbachia Cell-Based Screen
# Type: functional
# Parameters: scale not given: in the data most compounds retested in dose-response had high values
# Details: 5 µM
row,SMILES,Percent Effect [%]
1,CCN1CCC(NC(=O)CN2CCc3c(ncn3C3CC3)C2)CC1,104
2,CNC(=O)CN1CCO[C@H]2CN(CC3CCOCC3)C[C@H]21.O=C(O)C(F)(F)F.O=C(O)C(F)(F)F,-17.71
3,O=C(Cc1ccc(F)cc1Cl)N1C[C@@H](CN2CCC(O)CC2)[C@@H](CO)C1,-45.53
4,Cn1cc(-c2cnc(-c3ccnn3C)nc2)cc1C(=O)N1CCCC1,85.82
5,COCCC1(CO)CCCN(C(=O)c2cccnc2O)C1 (stereo not drawn),1.104
6,CNc1nc2c(c(C(=O)N3CCCC3)n1)CN(Cc1cc(C)no1)CC2,97.24
7,Cn1ccnc1C1CCN(S(=O)(=O)c2ccc3[nH]c(=O)[nH]c3c2)CC1,-2.986
8,COc1cccc(CC2(C(=O)O)CCN(c3nccs3)CC2)c1,5.275
9,O=c1cc(CN2CCCC2)nc2n1CCCN(S(=O)(=O)C1CC1)C2,95.22
10,CSC(C)(C)CNC(=O)NC1CCN(C)CC1,-3.442
11,Cc1nc(COc2cccc(C#N)c2)no1,2.018
12,c1cnnc(N2CCCC2CNCc2ccsc2)c1 (stereo not drawn),-3.279
13,O=C(NCC1CCCO1)Nc1nnc(C(F)(F)F)s1 (stereo not drawn),131.1
14,CCc1noc(C(C)N2CCN(Cc3nc(C)c(C)o3)CC2)n1 (stereo not drawn),17.35
15,CN1CCOC[C@H]1c1nc(-c2ccncc2)c[nH]1,-4.576
16,CC1CCC(N2CCC(NS(=O)(=O)CCCF)CC2)CC1 (stereo not drawn),-1.792
17,N#Cc1cccc(S(=O)(=O)N2CC(CC(=O)O)c3ccccc32)c1 (stereo not drawn),-2.78
18,Cc1nn(C)c(C)c1OCC(=O)N1CCCc2c(F)ccc(F)c21,-4.523
19,O=C(CCc1c(F)cccc1F)N1CCCCC1Cn1cccn1 (stereo not drawn),126.8
20,Cc1ccccc1C(CC(=O)NCc1n[nH]c(N)n1)c1ccccc1 (stereo not drawn),-7.585
21,CC(C)c1ccc(N2CCc3onc(-c4ccc(F)c(F)c4)c3C2)nn1,26
22,Cc1cc2cccc(C(=O)N3CCOC4(CNCCOC4)C3)c2o1 (stereo not drawn),-17.55
23,COCCOc1ccc(S(=O)(=O)Nc2cccc(O)c2F)cc1C,-10.79

row,SMILES,Percent Effect [%]
1,Cc1cnc(-c2nc(O)c3c(n2)CN(C(=O)C2CCOC2)CC3)cn1 (stereo not drawn),177.2
2,COCCC1(CO)CCCN(Cc2ccc(C#N)cc2)C1 (stereo not drawn),0.3825
3,Cc1nc(C)c(CNCC2CCCn3ccnc32)s1 (stereo not drawn),-11.09
4,COc1ccc(C(O)C(=O)N2CCC(c3nccn3C(C)C)CC2)cc1 (stereo not drawn),-20.71
5,Cc1nc([C@@H]2C[C@H]3CN(Cc4ccc5c(c4)OCO5)C[C@H]3O2)no1,-16.45
6,O=C(O)C(F)(F)F.O=C(O)C(F)(F)F.c1ccc(COC[C@H]2CC[C@H]3[C@H](CCN3c3ncccn3)O2)nc1,-2.736
7,c1cnn(CCNCc2csc(-c3ccc4c(c3)OCO4)n2)c1,-13.49
8,CC(=O)N1CCC2(CC1)[C@@H]1CN(Cc3cccnc3)C[C@@H]1C(=O)N2C,-30.73
9,CCN(CC)C(=O)[C@@H]1C[C@H](N)CN1C(=O)c1cc2c([nH]c1=O)CCC2,-7.026
10,Cc1cc(CN2CCN(c3ccc4nncn4n3)CC2)no1,96.25
11,CN(C)S(=O)(=O)N1C[C@H]2CCC[C@@]2(COCc2cccnc2)C1.O=C(O)C(F)(F)F,15.15
12,CN(C)C(=O)C1CCc2nnc(CNC(=O)c3ccc(Cl)cc3Cl)n21 (stereo not drawn),114.2
13,CN(C)Cc1cc(=O)n2c(n1)CN(CC1CC1)CCC2,1.173
14,Cc1cc(-c2nccs2)nc(C2CCN(Cc3ccc(F)cc3)CC2)n1.Cl,104.7
15,O=C(c1ccccn1)N1C[C@@H]2CC[C@H](C1)N(C(=O)CCC1CCCC1)C2,-23.02
16,CC(C)(C)n1cc(C(=O)N2CCCN(Cc3cccs3)CC2)cn1,-3.981
17,Cc1csc(C2CCCCN2C(=O)COCc2nc(C)no2)n1 (stereo not drawn),-7.815
18,Cn1c(CC2CCS(=O)(=O)C2)nnc1SCCOc1ccccc1F (stereo not drawn),1.517
19,O=C(NCCOc1ncc(Cl)cc1Cl)NCc1ccncc1,-21.42
20,CC(C)(C)c1cn2nc(N3CCCC3Cn3cccn3)sc2n1 (stereo not drawn),7.986
21,FC1(F)CCN(Cc2cccnc2)CC12CCN(c1ccccc1)C2.O=C(O)C(F)(F)F.O=C(O)C(F)(F)F.O=C(O)C(F)(F)F (stereo not drawn),93.27
22,O=C(Cc1ccc2c(c1)CCC2)N1CCCC1Cn1cccn1 (stereo not drawn),137.3
23,Cc1ccc(NC(=O)NC(C)c2nc[nH]n2)cc1 (stereo not drawn),-1.45

row,SMILES,Percent Effect [%]
1,O=C(NC1CCOCC1)C1CC(=O)N(Cc2ccccn2)C1 (stereo not drawn),-4.932
2,CN(Cc1ncnn1C)C(=O)CCn1ccc2ccccc21,-15.17
3,COCCN1CCC(NCc2c(C(C)C)nn(C)c2N(C)C)CC1,-4.673
4,COc1ccc(C(=O)N2CCN(CCO)CC2)c(F)c1,102.7
5,COc1ccc2c(c1)CC(NCCCn1nc(C)nc1C)CC2 (stereo not drawn),101
6,CN1CCCCC1CCC(=O)NCCSc1cnn[nH]1 (stereo not drawn),-30.14
7,CCn1cc2c(n1)CN(S(=O)(=O)c1cn(C)cn1)CC2COC.O=C(O)C(F)(F)F (stereo not drawn),-7.552
8,CCCN1CCCn2nc(CNS(=O)(=O)c3cccc(C#N)c3)cc2C1,3.103
9,CN(C)c1ncc2c(O)nc(C3CCCNC3)cc2n1 (stereo not drawn),88.81
10,O=C(Cn1ccc(=O)[nH]c1=O)Nc1ccccc1F,-14.53
11,O=C1CN(C(=O)c2cc(Cl)ccc2F)c2ccccc2N1,1.511
12,CC(=O)N1N=C(c2ccccc2)OC1C(=O)N(C)CCc1ccccc1 (stereo not drawn),94.62
13,COCc1noc(C2(c3ccc(Br)cc3)CCOCC2)n1,-15.05
14,O=C(c1ccc2nccnc2c1)N1C[C@@H](CN2CCCC2)[C@@H](CO)C1,-11.65
15,Cc1nc(NC(=O)NC2CC(=O)N(C)C2)nn1C (stereo not drawn),3.668
16,Cc1ccc(S(=O)(=O)NCCCN2CCC(O)CC2)cc1Cl,11.47
17,CCN1C[C@@H]2CN(S(=O)(=O)c3cccs3)C[C@@H]2C1=O,-17.06
18,COCc1nc(C(=O)N2CCN(Cc3ccsc3)CC2)cs1,-16.22
19,CC(C)N(C)C(=O)C1=NOC2(CCN(C(=O)c3ccnnc3)C2)C1 (stereo not drawn),97.08
20,CNC(=O)CS(=O)(=O)C1CCN(S(=O)(=O)c2cccnc2)CC1,10.97
21,CC(=O)Nc1ccc2nc(CN(C)Cc3noc(C)n3)ccc2c1,88.54
22,CC(=O)NCCNc1cc(C)nc2cc(C)nn12,-17.81
